# Measurements from PMC4102417.
# System: murine 3T3 fibroblasts
# Test: primary screen, percent viability or growth; higher = less effect of the substance
# Method: Similarly, for measuring the cytotoxicity concentration (CC50) for 3T3 fibroblast cells, cultures were incubated with drugs for 72 hours and developed using Alamar Blue (Alamar Biosciences Inc, Sacramento, CA) as previously described.
row,SMILES,Mammalian (3T3) cell % growth at 10 uM [%]
1,COc1ccc(C[C@H]2NC[C@H](O)[C@H]2OC(C)=O)cc1,10.3
2,C[C@@H]1CC[C@H]2[C@@H](C)C(=O)O[C@@H]3O[C@@]4(C)CC[C@@H]1[C@]32OO4,77.6
3,Cc1c(O)c(O)cc2c1CC=C1[C@@]2(C)CC[C@@]2(C)[C@@H]3C[C@](C)(C(=O)O)CC[C@]3(C)CC[C@]12C,0.1
4,CC[C@@]1(O)C(=O)OCc2c1cc1n(c2=O)Cc2cc3ccccc3nc2-1,94.3
5,CC(C)c1ccc2c(c1O)CC[C@H]1C3=C(CC[C@]21C)C(=O)OC3,83.1
6,CC1=C(O)C(=O)C=C2C1=CC=C1[C@@]2(C)CC[C@@]2(C)[C@@H]3C[C@](C)(C(=O)O)CC[C@]3(C)CC[C@]12C,1
7,O=C1C=C2C=C[C@@H]3C[C@@]2(O1)[C@H]1CCCCN31,75
